The panel holds about 83,000 compounds, 20% with a hit somewhere; the sample as a whole holds those more often.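 Results are percent growth after 48 hours of single-concentration exposure. 100 means growth as in untreated cells, lower positive values show inhibition; negative values down to -100 show cell death.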 Activity calls are given as the source filed them. Rule for the calls: active = growth percent below 10; inactive = the rest.
What was measured:
Test in all cases: NCI-60 one-dose screen, 48 h (100 = growth as untreated, 0 = no growth, -100 = all killed)
Conditions in all cases: 10 µM unless noted
T-47D breast = test system: T-47D breast
BT-549 breast = test system: BT-549 breast
MDA-MB-435 melanoma = test system: MDA-MB-435 melanoma
SW-620 colon = test system: SW-620 colon
MCF7 breast = test system: MCF7 breast
HCT-116 colon = test system: HCT-116 colon
HCC-2998 colon = test system: HCC-2998 colon
KM12 colon = test system: KM12 colon

Measured: growth

COc1cc2cc(Oc3ccc(NC(=O)c4cccc(C(F)(F)F)c4)cc3)c(C)nc2cc1OCCN(C)C
inactive: T-47D breast 91.2% | BT-549 breast 101% | SW-620 colon 79.5% | MCF7 breast 22.7% | HCT-116 colon 61.2% | HCC-2998 colon 80.3% | KM12 colon 76.9%
active: MDA-MB-435 melanoma 6.7%

COCCOc1ccc(-c2csc(NC(C)=O)n2)cc1NS(=O)(=O)c1cccc2c(N(C)C)cccc12
inactive: T-47D breast 67.7% | BT-549 breast 105% | MDA-MB-435 melanoma 105% | SW-620 colon 111% | MCF7 breast 85% | HCT-116 colon 88.2% | HCC-2998 colon 113% | KM12 colon 97.1%

COc1cc2c3c(n(CCCNC4CCCC4)c(=O)c2cc1OC)-c1cc2c(cc1C3=O)OCO2
inactive: T-47D breast 86% | BT-549 breast 74.8% | HCC-2998 colon 23.2% | KM12 colon 65.6%
active: MDA-MB-435 melanoma -49.6% | SW-620 colon -83.6% | MCF7 breast -74.8% | HCT-116 colon -90.9%

CSc1ccc(/C(=N/N=C(N)N)c2ccccc2)cc1
inactive: T-47D breast 70.9% | BT-549 breast 53.8% | SW-620 colon 25.7% | MCF7 breast 11.7% | HCT-116 colon 13% | KM12 colon 17.2%
active: MDA-MB-435 melanoma -18% | HCC-2998 colon 9.99%

Cc1ccc(-c2nnc3sc(C4=Cc5ccccc5OC=C4)nn23)cc1
inactive: T-47D breast 91.6% | BT-549 breast 95.7% | MDA-MB-435 melanoma 93.7% | SW-620 colon 99.9% | MCF7 breast 88.9% | HCT-116 colon 104% | HCC-2998 colon 101% | KM12 colon 106%

O=C(COc1ccc(/C=C2\SC(=O)NC2=O)cc1)Nc1ccc(C(=O)/C=C/c2cc3ccccc3nc2Cl)cc1
active: MCF7 breast -4.07% | HCT-116 colon -57.2%
inactive: T-47D breast 54.7% | BT-549 breast 67.7% | MDA-MB-435 melanoma 13.6% | SW-620 colon 88.7% | HCC-2998 colon 64.6% | KM12 colon 59.5%

COc1ccc(/C(C)=C(\c2ccc(Cl)cc2)c2ccc(OCCN)cc2)cc1
inactive: T-47D breast 95.2% | BT-549 breast 91.7% | MDA-MB-435 melanoma 76.9% | SW-620 colon 36.4% | MCF7 breast 72.4% | HCT-116 colon 42.3% | HCC-2998 colon 30.2% | KM12 colon 78.2%

Cc1cc(O)c(=O)cc2c1C[C@H]1CC(C)(C)/C=C/C[C@]3(C)Oc4cc(=O)c(O)cc(C)c4C[C@H]3C[C@H](O)[C@@]1(C)O2
active: T-47D breast -2.55% | BT-549 breast 1.87% | MCF7 breast 7.16%
inactive: MDA-MB-435 melanoma 15.7% | SW-620 colon 15.1% | HCT-116 colon 11.3% | HCC-2998 colon 30.8% | KM12 colon 23.6%

Oc1ccc(CSc2nnc(-c3ccc(Br)cc3)n2-c2ccccc2)c2cccnc12
inactive: T-47D breast 48.1% | BT-549 breast 40.3% | MDA-MB-435 melanoma 19.5% | SW-620 colon 26.6% | MCF7 breast 11% | HCT-116 colon 21.7% | HCC-2998 colon 44.9% | KM12 colon 26.3%

C/C=C/[C@@H]1C=C[C@@H]2C[C@H](C)CC[C@H]2[C@]1(C)/C(O)=C1/C(=O)[C@H](CO)N(C)C1=O
inactive: T-47D breast 74.7% | BT-549 breast 75.2% | MDA-MB-435 melanoma 74.8% | SW-620 colon 52.5% | MCF7 breast 68.3% | HCT-116 colon 61.4% | HCC-2998 colon 57% | KM12 colon 47.2%

C/C(=N\NC(=S)Nc1ccc(Br)cc1)c1cc2ccccc2oc1=O
active: BT-549 breast 8.5% | MCF7 breast 6.49% | KM12 colon 0.612%
inactive: T-47D breast 43.1% | MDA-MB-435 melanoma 11.4% | SW-620 colon 27.7% | HCT-116 colon 16.3% | HCC-2998 colon 29.8%

NC(=O)c1c(NC(=O)c2cccc(OC(F)(F)F)c2)sc2c1CCC(=O)C2
inactive: T-47D breast 28.1% | BT-549 breast 28.4% | MDA-MB-435 melanoma 64.7% | SW-620 colon 18.3% | MCF7 breast 27.4% | HCT-116 colon 15.6% | HCC-2998 colon 104% | KM12 colon 31.4%

Cc1cccc(NC(c2cc3cccc4ccc5cccc2c5c43)c2nnnn2C(C)(C)C)c1C (centres undefined)
inactive: T-47D breast 68.4% | BT-549 breast 99.2% | MDA-MB-435 melanoma 93% | SW-620 colon 93.7% | MCF7 breast 66.9% | HCT-116 colon 70.5% | HCC-2998 colon 99.6% | KM12 colon 95.8%

COc1ccc2c(c1)c(-c1nnc(N)nc1-c1cn(C)c3ccccc13)cn2C
inactive: T-47D breast 82.3% | BT-549 breast 108% | MDA-MB-435 melanoma 91.6% | SW-620 colon 94.6% | MCF7 breast 79.5% | HCT-116 colon 89.2% | HCC-2998 colon 102% | KM12 colon 94.6%

CCN1C(=O)N(CC)C2SC(N/N=C/C=C/c3ccccc3OC)=NC21 (centres undefined)
inactive: T-47D breast 67.3% | BT-549 breast 18.7% | SW-620 colon 20.4% | MCF7 breast 12.9% | KM12 colon 11.6%
active: MDA-MB-435 melanoma -16.7% | HCT-116 colon 6.23% | HCC-2998 colon 8.41%

CN(C)CCn1c2ccc(N)cc2c2nc3ccccc3nc21
inactive: T-47D breast 36.4% | BT-549 breast 85.5% | MDA-MB-435 melanoma 38.4% | SW-620 colon 17.1% | HCT-116 colon 11.3% | HCC-2998 colon 45.9% | KM12 colon 38.5%
active: MCF7 breast 9.61%

CCC(CC)N1C(=O)/C(=c2\sc3n(c2=O)C2C(NN=3)N(CC)C(=O)N2CC)c2ccccc21 (centres undefined)
active: MDA-MB-435 melanoma -8.32%
inactive: T-47D breast 66.5% | BT-549 breast 78.6% | SW-620 colon 27.2% | MCF7 breast 15% | HCT-116 colon 15.1% | HCC-2998 colon 21.7% | KM12 colon 14.2%

COc1cc2c3c(n(CCCNCC4CC4)c(=O)c2cc1OC)-c1cc2c(cc1C3=O)OCO2
active: SW-620 colon -20.1% | MCF7 breast -77.4% | HCT-116 colon -85.1%
inactive: T-47D breast 50.6% | BT-549 breast 66.1% | MDA-MB-435 melanoma 65% | HCC-2998 colon 69.1% | KM12 colon 65.1%

CS(=O)(=O)c1nccc(-c2c(-c3ccc(F)c(OCCc4ccc(F)cc4)c3)nc3sccn23)n1
inactive: BT-549 breast 57.2% | MDA-MB-435 melanoma 87.2% | SW-620 colon 67.1% | HCT-116 colon 47.6%
active: T-47D breast -75.5% | MCF7 breast -61% | HCC-2998 colon -91% | KM12 colon -42.9%

Nc1nc(N)c2c(n1)NC(c1ccccc1)CC(c1ccc(Nc3nc(NCCO)nc(Nc4ccc(Cl)cc4)n3)cc1)=N2 (centres undefined)
active: SW-620 colon -83.3% | MCF7 breast -71.3% | HCT-116 colon -92.7%
inactive: T-47D breast 62.1% | BT-549 breast 79.3% | MDA-MB-435 melanoma 41.8% | HCC-2998 colon 68.9% | KM12 colon 47%

COc1ccc(NC(=O)[C@H](C)N)cc1C(=O)Nc1cccc(-c2cc(=O)c3c(OC)c(OC)c(OC)cc3o2)c1
inactive: T-47D breast 41% | BT-549 breast 78.4% | MDA-MB-435 melanoma 82.1% | SW-620 colon 94% | MCF7 breast 57.8% | HCT-116 colon 75% | HCC-2998 colon 65.2% | KM12 colon 68.1%

NC(=S)N/N=C(/C=C/c1cn(-c2ccccc2)nc1-c1ccc(Cl)cc1)c1cc2ccccc2oc1=O
inactive: T-47D breast 38.7% | BT-549 breast 87.1% | MDA-MB-435 melanoma 55.6% | SW-620 colon 29.6% | MCF7 breast 29.6% | HCT-116 colon 31.1% | HCC-2998 colon 66% | KM12 colon 36.2%

C=CCn1c(SCC(=O)Nc2cccc(C(=O)/C=C/c3cc(OC)c(OC)c(OC)c3)c2)nc2ccccc2c1=O
inactive: T-47D breast 66.4% | BT-549 breast 75.9% | MDA-MB-435 melanoma 21.7% | MCF7 breast 18.2% | HCC-2998 colon 82.5% | KM12 colon 46.3%
active: SW-620 colon 3.18% | HCT-116 colon -26.4%

CCNC(=O)Oc1ccc(/C(=C(/C)c2ccc(Cl)cc2)c2ccc(OCCN3CCCC3)cc2)cc1
inactive: T-47D breast 56.8% | BT-549 breast 90.4% | MDA-MB-435 melanoma 89.8% | SW-620 colon 83.1% | MCF7 breast 25.3% | HCT-116 colon 53.1% | HCC-2998 colon 77.4% | KM12 colon 95.5%

C=CCn1c(SCC(=O)c2ccc(OC)cc2)nnc1-c1ccc(OC)cc1
inactive: T-47D breast 105% | BT-549 breast 95.9% | MDA-MB-435 melanoma 97.8% | SW-620 colon 106% | MCF7 breast 96% | HCT-116 colon 96.1% | HCC-2998 colon 109% | KM12 colon 97.7%

COc1ccc(-c2nc3cc(Cl)c(Cl)cc3n2CC(=O)N=Nc2c(O)[nH]c3ccc(Br)cc23)cc1
active: T-47D breast -52.7% | BT-549 breast 3.05% | MDA-MB-435 melanoma -59.1% | SW-620 colon -54.6% | MCF7 breast -11.6% | HCT-116 colon -31.5% | HCC-2998 colon -25.9% | KM12 colon 5.77%

Cc1cc(Cl)cc(NS(=O)(=O)c2ccc(-c3cnc(C4CC4)o3)cc2)c1
inactive: T-47D breast 36.1% | BT-549 breast 48% | SW-620 colon 28% | MCF7 breast 24.9% | HCT-116 colon 18.4% | HCC-2998 colon 19.8% | KM12 colon 15.4%
active: MDA-MB-435 melanoma -23.8%

Cc1cc(F)cc(NS(=O)(=O)c2ccc(-c3cnc(C4CC4)o3)cc2)c1
active: MDA-MB-435 melanoma -20.9%
inactive: T-47D breast 26.7% | BT-549 breast 48.8% | SW-620 colon 24.7% | MCF7 breast 21.4% | HCT-116 colon 19.5% | HCC-2998 colon 24.9% | KM12 colon 18.3%

— PubChem BioAssay (NCI)
